The experiment has as its target Calmodulin-1 (Homo sapiens) (UniProt P0DP23). In words: small molecules binding Ca-loaded calmodulin-1 – biochemical, small-molecule microarray, Cy5-labelled CALM1, plus calcium, artefact control for SMM control-protein annotation, profiling panel (AID 1112).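 Note: score merges spot fluorescence with signal to noise from triplicate slides.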 The settings on record: Cy5-CALM1 binding fluorescence, higher = more signal.
In the case of `COC(=O)[C@@]1(Cc2ccccc2)[C@H]2c3cc(C(=O)N4CCCC4)[nH]c3C[C@H]2CN1C(=O)c1ccccc1`, the composite z-score was determined as 0.705.
The result for `O=C(O)[C@H](Cc1ccccc1)n1cc(-c2ccccn2)nn1` reads 0.33; that for `O=C1O[C@@H](c2ccccc2)[C@@H](c2ccccc2)N2[C@@H](c3ccccc3OCCO)[C@]3(C(=O)Nc4ccc(C#CCCO)cc43)[C@@H](C(=O)N3CCN(c4ncccn4)CC3)[C@H]12`, 0.27; that for `COc1ccc([Si](C)(C)[C@@H]2[C@@H](CCO)O[C@]3(C(=O)N(Cc4cccc(N5C(=O)c6ccccc6Oc6ccccc65)c4)c4ccccc43)[C@H]2C)cc1`, 0.646.
The result for `CN(C)CCCN1C(=O)[C@@]2(c3ccc([N+](=O)[O-])cc3)CC(=O)N(CC34CC5CC(CC(C5)C3)C4)[C@@H]2c2ccc(CO)cc21` reads -0.828; that for `C[C@]12C(=O)N(CCCCCCO)[C@@H]3C(=O)N(c4ccc(Cl)cc4)CC=CC31O[C@@H]1/C=C\CCCOC(=O)C12` (some centres not stated), -0.559.
To `CC1CC/C=C\[C@H]2OC34C=CCN(c5ccc6ccccc6c5)C(=O)[C@H]3N(C(CO)C(C)C)C(=O)[C@@H]4C2C(=O)O1` (some centres not stated) belongs -0.419; to `O=C1O[C@@H](c2ccccc2)[C@@H](c2ccccc2)N2[C@@H](c3ccc(O)cc3)[C@]3(C(=O)Nc4ccc(C#CC5=CCCCC5)cc43)[C@@H](C(=O)N3CCN(c4ncccn4)CC3)[C@H]12`, -0.581.
Consider `C[C@H]1ON(c2ccc(C(=O)OC(C)(C)C)cc2)[C@@H](c2ccc(O)cc2)[C@@H]1C(=O)N1C(=O)OC[C@@H]1c1ccccc1`, for which the composite z-score was -0.32.
To `CCOC(=O)C[C@H]1[C@H](OC(=O)Cc2ccc3c(c2)OCO3)[C@@H](NC(=O)C2CCCCC2)c2cc(OCCCO)ccc2N1C(=O)c1ccc2ccccc2n1` belongs -0.896; to `CN1C(=O)C2C=CC(C(O)c3c(F)cccc3Cl)N(Nc3ccccc3)C2C1=O` (configuration not stated), 0.496; to `COCCCNC(=O)[C@]1(Cc2ccccc2CN=[N+]=[N-])N=C(c2ccc(OCCCO)cc2)O[C@@H]1c1ccccc1`, 0.0518.
For the compound `[N-]=[N+]=NCc1ccccc1C[C@@]1(C(N)=O)N=C(c2ccc(OCCCO)cc2)O[C@@H]1c1ccccc1CN=[N+]=[N-]`, the composite z-score stood at 0.693.
`COC(=O)[C@@]1(Cc2ccc(OC)cc2)[C@H]2c3cc(C(=O)N4CCCC4)n(CCc4cc5ccccc5[nH]4)c3C[C@H]2CN1C(=O)c1ccccc1`: the composite z-score is 0.913.
As for `COCCOC(=O)N1C(=O)[C@@]2(c3cc(C#Cc4ccc(OC)cc4)ccc31)[C@H](C(=O)NC[C@H](O)c1ccccc1)[C@H]1C(=O)O[C@H](c3ccccc3)[C@H](c3ccccc3)N1[C@@H]2c1ccc(O)cc1`, the composite z-score is -0.0377.
In the case of `C=CC[C@@]12N=C(c3ccc(OCCCO)cc3)O[C@@H]1c1ccccc1N(CCS(=O)(=O)c1ccccc1)C2=O`, the composite z-score was found to be 0.727.
`C=CCN1C(=O)[C@]2(CC=C)N=C(c3ccc(OCCCO)cc3)O[C@@H]2c2ccccc21`: the composite z-score is 0.541.
Regarding `Cc1ccc(S[C@]2(C(=O)NCC(C)C)CC(=O)N(Cc3ccccc3Cl)[C@@H]2c2ccc(CO)cc2I)cc1`, the composite z-score was -0.0595.
With `COc1ccccc1CN1C(=O)c2ccccc2[C@](Cc2ccccc2I)(C(=O)NC(C)C)[C@@H]1c1ccc(CO)cc1`, the composite z-score turned out to be 0.0649.
The result for `CCOc1cc(C(O)C2C=CC3C(=O)N(C4CCCCC4)C(=O)C3N2Nc2ccc(OC)cc2)ccc1O` (configuration not stated) reads 0.505; that for `COCCOC(=O)N1C(=O)[C@@]2(c3cc(C#Cc4ccc(OC)cc4)ccc31)[C@H](C(=O)N1CCCCCCC1)[C@H]1C(=O)O[C@H](c3ccccc3)[C@H](c3ccccc3)N1[C@@H]2c1ccc(O)cc1`, 0.184.
The result for `C=C(C(=O)CC[C@H](OC(=O)c1cccnc1)c1ccc(CO)o1)C(C)C` reads -0.316.
To `COC(=O)[C@H](Cc1ccccc1)N1CC(/C=C/C2CC2)=C[C@@H]1[C@@H](O)Cc1ccccc1` belongs -0.513; to `COC(=O)[C@@]1(Cc2ccc(OC)cc2)[C@H]2c3cc(C(=O)N(C)C)n(Cc4nc5ccccc5[nH]4)c3C[C@H]2CN1C(=O)c1ccccc1`, 1.06; to `CN(C)C(=O)[C@]1(CCC(=O)OC(C)(C)C)N=C(c2ccc(OCCCO)cc2)O[C@@H]1c1ccccc1`, 0.744.
Take `COCCOC(=O)N1C(=O)[C@@]2(c3cc(C#CC4(O)CCCCCC4)ccc31)[C@H](C(N)=O)[C@H]1C(=O)O[C@H](c3ccccc3)[C@H](c3ccccc3)N1[C@@H]2c1ccccc1OCCO`: the composite z-score is -0.0174.
To `Cc1ccc(S[C@]2(C(=O)NCC(F)(F)F)CC(=O)N(Cc3ccccc3)[C@@H]2c2ccc(CO)cc2)cc1` belongs 0.526.
